# From ChEMBL document CHEMBL2218924, “A broad activity screen in support of a chemogenomic map for kinase signalling research and drug discovery” (Biochem J, 2013)
# What was measured:
# [1] = target: Ephrin type-A receptor 4 (Homo sapiens) (UniProt P54764); settings: at 10 µM
# [2] = target: Ephrin type-A receptor 5 (Homo sapiens) (UniProt P54756); settings: at 1 µM
# [3] = target: Ephrin type-A receptor 5 (Homo sapiens) (UniProt P54756); settings: at 10 µM
# [4] = target: T1, Ephrin type-A receptor 8 (Homo sapiens) (UniProt P29322); settings: at 10 µM
# T1 sequence (whole entry): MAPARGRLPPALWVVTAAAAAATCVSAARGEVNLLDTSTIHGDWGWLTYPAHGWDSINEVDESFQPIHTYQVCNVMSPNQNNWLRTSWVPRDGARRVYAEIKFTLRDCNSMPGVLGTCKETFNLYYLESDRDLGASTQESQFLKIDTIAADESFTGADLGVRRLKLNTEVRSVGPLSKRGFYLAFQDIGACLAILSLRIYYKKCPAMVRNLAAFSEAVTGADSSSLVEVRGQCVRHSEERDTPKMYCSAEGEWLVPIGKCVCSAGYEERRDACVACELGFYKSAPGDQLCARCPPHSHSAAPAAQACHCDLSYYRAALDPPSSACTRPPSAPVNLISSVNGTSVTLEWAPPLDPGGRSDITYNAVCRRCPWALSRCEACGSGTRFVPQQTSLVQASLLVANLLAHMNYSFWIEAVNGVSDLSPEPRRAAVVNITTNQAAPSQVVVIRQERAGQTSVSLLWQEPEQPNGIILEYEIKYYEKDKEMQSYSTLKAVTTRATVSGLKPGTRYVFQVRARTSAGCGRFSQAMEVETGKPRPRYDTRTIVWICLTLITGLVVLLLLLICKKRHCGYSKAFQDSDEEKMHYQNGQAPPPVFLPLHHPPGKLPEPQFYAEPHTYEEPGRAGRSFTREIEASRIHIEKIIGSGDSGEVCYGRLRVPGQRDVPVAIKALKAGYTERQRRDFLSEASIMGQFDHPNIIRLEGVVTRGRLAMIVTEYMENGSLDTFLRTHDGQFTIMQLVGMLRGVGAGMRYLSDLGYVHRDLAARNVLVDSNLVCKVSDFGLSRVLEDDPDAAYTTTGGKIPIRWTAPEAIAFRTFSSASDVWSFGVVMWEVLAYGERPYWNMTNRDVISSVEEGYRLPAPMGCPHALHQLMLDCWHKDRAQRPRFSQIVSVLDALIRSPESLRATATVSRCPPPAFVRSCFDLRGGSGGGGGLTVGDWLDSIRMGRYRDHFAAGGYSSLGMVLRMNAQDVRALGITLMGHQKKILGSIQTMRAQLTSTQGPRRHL
# [5] = target: T2, Ephrin type-B receptor 4 (Homo sapiens) (UniProt P54760); settings: at 1 µM
# T2 sequence (whole entry): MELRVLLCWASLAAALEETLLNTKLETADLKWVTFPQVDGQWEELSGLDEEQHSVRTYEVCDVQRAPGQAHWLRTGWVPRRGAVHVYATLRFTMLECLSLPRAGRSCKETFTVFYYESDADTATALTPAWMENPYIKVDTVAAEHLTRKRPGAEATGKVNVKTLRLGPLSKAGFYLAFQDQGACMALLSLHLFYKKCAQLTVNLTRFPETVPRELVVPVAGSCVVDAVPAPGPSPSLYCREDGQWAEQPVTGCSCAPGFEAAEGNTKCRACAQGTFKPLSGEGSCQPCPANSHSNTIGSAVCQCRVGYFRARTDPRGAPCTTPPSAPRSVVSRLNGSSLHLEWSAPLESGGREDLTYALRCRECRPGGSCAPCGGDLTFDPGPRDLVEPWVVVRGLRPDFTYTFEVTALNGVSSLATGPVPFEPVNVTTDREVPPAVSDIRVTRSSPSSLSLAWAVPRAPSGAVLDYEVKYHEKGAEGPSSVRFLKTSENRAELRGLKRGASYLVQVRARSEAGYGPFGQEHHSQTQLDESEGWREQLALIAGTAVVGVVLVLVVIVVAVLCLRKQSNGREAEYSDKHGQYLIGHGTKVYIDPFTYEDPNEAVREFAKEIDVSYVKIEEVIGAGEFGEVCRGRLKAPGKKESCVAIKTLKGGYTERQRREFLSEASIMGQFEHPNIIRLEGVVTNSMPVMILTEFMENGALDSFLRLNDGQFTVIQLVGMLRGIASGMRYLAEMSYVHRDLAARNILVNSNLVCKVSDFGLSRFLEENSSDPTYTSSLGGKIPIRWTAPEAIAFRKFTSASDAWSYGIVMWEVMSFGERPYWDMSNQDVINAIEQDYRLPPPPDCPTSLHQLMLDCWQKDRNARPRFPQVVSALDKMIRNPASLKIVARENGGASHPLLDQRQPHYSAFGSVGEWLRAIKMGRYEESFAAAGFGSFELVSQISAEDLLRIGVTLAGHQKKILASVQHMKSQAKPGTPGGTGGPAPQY
# [6] = target: T2, Ephrin type-B receptor 4 (Homo sapiens); settings: at 10 µM
# [7] = target: Receptor tyrosine-protein kinase erbB-4 (Homo sapiens) (UniProt Q15303); settings: at 10 µM
# Sequence of Receptor tyrosine-protein kinase erbB-4 (Homo sapiens) (Q15303 whole entry): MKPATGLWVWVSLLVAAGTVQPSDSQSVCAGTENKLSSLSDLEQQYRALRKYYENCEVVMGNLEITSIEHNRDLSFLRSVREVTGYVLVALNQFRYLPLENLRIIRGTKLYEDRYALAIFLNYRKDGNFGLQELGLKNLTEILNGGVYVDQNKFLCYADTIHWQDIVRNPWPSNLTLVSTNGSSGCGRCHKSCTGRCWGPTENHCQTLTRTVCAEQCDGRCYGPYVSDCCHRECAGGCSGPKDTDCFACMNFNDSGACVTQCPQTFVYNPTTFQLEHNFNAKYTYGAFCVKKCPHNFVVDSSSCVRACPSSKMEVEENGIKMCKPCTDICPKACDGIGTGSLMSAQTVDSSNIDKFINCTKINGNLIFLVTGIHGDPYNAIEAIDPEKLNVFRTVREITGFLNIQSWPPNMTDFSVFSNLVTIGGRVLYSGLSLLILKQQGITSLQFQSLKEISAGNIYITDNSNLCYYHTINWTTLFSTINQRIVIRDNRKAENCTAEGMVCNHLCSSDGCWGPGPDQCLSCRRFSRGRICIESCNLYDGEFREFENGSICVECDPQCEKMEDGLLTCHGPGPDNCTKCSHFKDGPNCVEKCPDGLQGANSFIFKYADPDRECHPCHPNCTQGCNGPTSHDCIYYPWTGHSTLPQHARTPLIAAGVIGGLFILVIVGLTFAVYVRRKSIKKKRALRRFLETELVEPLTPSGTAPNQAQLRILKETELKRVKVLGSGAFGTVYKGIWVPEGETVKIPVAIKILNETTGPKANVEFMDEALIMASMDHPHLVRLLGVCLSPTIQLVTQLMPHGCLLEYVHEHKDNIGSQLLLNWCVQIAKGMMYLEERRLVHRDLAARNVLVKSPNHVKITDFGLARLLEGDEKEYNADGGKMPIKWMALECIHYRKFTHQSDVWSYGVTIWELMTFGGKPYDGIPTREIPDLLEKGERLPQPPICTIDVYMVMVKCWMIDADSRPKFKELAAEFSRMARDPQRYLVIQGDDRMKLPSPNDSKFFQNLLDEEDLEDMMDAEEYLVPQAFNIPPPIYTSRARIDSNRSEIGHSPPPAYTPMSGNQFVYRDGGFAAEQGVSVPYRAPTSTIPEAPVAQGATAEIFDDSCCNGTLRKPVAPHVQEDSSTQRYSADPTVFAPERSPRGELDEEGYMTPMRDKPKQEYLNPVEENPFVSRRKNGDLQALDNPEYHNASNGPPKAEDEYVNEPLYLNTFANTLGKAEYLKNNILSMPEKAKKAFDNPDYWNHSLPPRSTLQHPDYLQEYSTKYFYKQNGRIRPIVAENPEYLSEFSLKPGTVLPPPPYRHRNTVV
# [8] = target: Ephrin type-A receptor 7 (Homo sapiens) (UniProt Q15375); settings: at 1 µM
# Sequence of Ephrin type-A receptor 7 (Homo sapiens) (Q15375 28-998 limits assumed): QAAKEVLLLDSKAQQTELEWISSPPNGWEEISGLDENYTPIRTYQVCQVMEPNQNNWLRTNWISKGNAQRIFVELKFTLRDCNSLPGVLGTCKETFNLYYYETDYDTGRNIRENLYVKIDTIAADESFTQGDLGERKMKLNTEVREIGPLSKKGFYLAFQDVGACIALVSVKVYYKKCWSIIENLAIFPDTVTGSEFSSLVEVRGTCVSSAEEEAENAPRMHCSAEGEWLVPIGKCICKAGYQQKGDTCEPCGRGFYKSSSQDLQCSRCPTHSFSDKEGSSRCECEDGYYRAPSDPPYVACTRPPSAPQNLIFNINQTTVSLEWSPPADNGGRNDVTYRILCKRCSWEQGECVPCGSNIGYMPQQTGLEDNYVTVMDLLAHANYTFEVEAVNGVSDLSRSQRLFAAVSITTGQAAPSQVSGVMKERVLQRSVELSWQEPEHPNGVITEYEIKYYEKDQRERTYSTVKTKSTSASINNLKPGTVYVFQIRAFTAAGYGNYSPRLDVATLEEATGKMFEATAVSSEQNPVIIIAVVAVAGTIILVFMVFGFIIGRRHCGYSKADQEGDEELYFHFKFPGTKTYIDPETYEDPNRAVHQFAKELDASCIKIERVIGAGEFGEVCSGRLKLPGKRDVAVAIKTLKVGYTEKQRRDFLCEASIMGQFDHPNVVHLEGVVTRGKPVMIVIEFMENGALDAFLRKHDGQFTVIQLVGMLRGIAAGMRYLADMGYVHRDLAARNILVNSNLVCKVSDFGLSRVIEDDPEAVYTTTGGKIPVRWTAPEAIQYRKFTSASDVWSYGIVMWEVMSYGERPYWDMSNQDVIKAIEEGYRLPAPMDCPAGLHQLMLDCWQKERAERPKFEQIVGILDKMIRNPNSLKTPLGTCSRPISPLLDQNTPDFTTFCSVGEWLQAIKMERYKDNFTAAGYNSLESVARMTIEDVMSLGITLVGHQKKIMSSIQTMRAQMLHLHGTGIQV
# [9] = target: Ephrin type-A receptor 7 (Homo sapiens) (UniProt Q15375); settings: at 10 µM
# [10] = target: T3, Ephrin type-B receptor 1 (Homo sapiens) (UniProt P54762); settings: at 1 µM
# T3 sequence (whole entry): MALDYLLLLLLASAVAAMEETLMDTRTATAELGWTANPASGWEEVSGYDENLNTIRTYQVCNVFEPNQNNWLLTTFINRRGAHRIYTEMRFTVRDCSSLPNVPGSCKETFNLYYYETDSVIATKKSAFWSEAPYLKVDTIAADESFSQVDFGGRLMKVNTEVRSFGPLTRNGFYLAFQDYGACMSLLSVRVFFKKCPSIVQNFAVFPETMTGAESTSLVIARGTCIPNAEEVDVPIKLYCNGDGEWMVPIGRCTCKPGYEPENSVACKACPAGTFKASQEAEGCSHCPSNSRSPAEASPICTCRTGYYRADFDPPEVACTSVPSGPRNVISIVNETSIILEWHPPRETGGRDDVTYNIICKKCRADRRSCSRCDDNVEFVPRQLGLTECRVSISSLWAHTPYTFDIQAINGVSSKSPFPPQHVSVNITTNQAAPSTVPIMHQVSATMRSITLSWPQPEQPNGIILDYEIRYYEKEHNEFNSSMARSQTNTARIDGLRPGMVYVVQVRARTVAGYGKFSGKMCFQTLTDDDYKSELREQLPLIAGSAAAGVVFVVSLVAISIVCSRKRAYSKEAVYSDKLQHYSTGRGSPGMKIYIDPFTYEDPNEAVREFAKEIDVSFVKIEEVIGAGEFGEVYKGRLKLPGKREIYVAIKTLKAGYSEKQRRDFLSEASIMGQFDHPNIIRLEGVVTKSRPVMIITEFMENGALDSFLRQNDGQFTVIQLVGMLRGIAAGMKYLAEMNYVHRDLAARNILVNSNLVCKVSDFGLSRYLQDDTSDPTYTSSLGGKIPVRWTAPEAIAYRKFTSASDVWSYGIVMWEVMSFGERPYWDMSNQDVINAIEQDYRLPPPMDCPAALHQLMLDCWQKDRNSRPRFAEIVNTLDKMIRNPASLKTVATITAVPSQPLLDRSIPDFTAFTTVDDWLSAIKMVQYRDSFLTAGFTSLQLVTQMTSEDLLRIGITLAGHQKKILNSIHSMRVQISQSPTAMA
# [11] = target: T3, Ephrin type-B receptor 1 (Homo sapiens); settings: at 10 µM
# [12] = target: Focal adhesion kinase 1 (Homo sapiens) (UniProt Q05397); settings: at 1 µM
# Sequence of Focal adhesion kinase 1 (Homo sapiens) (Q05397 2-1052 limits assumed): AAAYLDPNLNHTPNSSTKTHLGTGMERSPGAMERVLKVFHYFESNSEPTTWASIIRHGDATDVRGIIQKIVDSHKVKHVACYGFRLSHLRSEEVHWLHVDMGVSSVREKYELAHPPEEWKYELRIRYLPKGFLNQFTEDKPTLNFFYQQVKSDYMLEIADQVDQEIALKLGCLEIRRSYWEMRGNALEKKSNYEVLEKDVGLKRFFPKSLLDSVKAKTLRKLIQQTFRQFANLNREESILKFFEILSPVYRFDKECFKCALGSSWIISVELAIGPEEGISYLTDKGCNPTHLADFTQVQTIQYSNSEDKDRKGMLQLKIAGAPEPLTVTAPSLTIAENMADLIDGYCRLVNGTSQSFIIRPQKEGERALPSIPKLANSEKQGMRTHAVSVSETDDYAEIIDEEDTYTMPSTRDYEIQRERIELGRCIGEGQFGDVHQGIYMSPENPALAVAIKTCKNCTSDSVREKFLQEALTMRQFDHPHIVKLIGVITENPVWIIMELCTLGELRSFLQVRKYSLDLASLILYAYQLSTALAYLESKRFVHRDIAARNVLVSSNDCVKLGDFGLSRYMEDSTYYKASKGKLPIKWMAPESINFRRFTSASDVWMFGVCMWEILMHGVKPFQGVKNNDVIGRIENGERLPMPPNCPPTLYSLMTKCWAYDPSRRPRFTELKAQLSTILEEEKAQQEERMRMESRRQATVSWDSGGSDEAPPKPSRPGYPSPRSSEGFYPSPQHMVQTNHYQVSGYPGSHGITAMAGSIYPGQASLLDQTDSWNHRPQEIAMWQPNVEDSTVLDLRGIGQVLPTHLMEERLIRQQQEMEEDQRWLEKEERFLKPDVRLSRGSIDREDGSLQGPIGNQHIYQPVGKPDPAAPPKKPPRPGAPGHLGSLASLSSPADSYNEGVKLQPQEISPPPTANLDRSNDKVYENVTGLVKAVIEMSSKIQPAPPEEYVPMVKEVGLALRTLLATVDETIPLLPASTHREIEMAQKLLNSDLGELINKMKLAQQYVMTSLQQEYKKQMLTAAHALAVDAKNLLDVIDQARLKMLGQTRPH
# Sequence of Ephrin type-A receptor 5 (Homo sapiens) (P54756 whole entry): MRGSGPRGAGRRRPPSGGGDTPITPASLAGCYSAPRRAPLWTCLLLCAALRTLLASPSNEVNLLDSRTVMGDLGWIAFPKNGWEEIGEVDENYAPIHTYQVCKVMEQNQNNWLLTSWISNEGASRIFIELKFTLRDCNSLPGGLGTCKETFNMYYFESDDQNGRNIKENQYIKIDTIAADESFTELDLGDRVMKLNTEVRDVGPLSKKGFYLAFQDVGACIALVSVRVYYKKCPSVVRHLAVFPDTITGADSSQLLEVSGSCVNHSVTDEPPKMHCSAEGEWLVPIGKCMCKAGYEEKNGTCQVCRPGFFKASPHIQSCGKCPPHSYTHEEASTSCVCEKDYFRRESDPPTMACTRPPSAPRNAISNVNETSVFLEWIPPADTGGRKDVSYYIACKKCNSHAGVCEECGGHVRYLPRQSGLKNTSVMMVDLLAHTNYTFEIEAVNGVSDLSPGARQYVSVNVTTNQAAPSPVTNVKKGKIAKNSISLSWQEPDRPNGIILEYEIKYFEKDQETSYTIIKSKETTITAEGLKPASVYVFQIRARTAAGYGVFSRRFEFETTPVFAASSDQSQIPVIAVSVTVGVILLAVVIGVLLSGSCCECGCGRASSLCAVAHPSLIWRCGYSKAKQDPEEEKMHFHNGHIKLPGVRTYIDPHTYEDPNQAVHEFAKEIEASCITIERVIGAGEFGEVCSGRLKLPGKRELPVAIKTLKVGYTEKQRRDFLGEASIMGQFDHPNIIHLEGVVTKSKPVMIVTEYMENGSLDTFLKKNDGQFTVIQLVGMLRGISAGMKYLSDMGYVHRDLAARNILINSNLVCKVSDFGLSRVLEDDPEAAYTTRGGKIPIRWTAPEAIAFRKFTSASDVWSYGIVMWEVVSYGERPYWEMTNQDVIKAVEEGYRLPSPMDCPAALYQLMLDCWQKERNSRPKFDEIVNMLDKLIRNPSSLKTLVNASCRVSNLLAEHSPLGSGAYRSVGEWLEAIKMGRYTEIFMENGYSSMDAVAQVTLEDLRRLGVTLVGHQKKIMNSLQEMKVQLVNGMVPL
compound,measurement,setting,value
Nc1nccc(-c2c(-c3ccc(F)cc3)ncn2C2CCNCC2)n1,residual activity,[1],71%
same,residual activity,[2],113%
same,residual activity,[3],72%
same,residual activity,[4],60%
same,residual activity,[5],77%
same,residual activity,[6],18%
same,residual activity,[7],66%
CCOc1nc(NC(=O)Cc2cc(OC)ccc2OC)cc(N)c1C#N,residual activity,[3],74%
O=C1NC(=O)C(c2c[nH]c3ccccc23)=C1c1c[nH]c2ccccc12,residual activity,[8],99%
same,residual activity,[9],67%
same,residual activity,[10],83%
same,residual activity,[11],39%
same,residual activity,[6],82%
same,residual activity,[7],73%
same,residual activity,[12],122%
